{
  "source": "PubChem BioAssay (EPA / NIEHS)",
  "note": "Several values for one entry are separate records, joined by “and”; a condition that tells them apart may be missing. Identical values can stand only once. Some structures have more than one record in an assay (separate samples or runs), and their calls can disagree. Activity calls are given as the source filed them. The calls were made as follows: active = hit-call score of the fitted dose curve at least 0.9, where 1 is the maximum; inactive = score below 0.9.",
  "data": [
    {"read-out": "CD90, THY1 (gene 7070)", "assay": "BSK_BF4T_CD90: BioMAP Diversity Plus: BF4T Assay for CD90 Biomarker Activity (AID 2284262)", "conditions": "primary human bronchial epithelial cells with fibroblasts", "method_in_brief": "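CD90 levels by ELISA after 24 h treatment of human bronchial epithelial cell/dermal fibroblast cultures, analysed versus DMSO. Overt cytotoxicity checked in parallel cultures by sulforhodamine B staining.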", "values": [
      {"smiles": "O=C(O)C(F)(F)C(F)(F)C(F)(F)C(F)(F)C(F)(F)C(F)(F)C(F)(F)C(F)(F)C(F)(F)C(F)(F)C(F)(F)C(F)(F)F", "outcome": "inactive"},
      {"smiles": "FC1CC(F)(F)C(F)(F)C1(F)F", "note": "(stereo unspecified)", "outcome": "inactive"},
      {"smiles": "O=C(O)C(F)(F)C(F)(F)C(F)F", "outcome": "inactive"},
      {"smiles": "O=C(O)C(F)(F)C(F)(F)OC(F)(F)F", "outcome": "inactive"},
      {"smiles": "O=C(O)C(F)(F)C(F)(F)C(F)(F)C(F)(F)C(F)(F)C(F)(F)C(F)(F)C(F)(F)C(F)(F)C(F)F", "AC50": "17.3 µM (active) and 1.67 µM (active)"},
      {"smiles": "OCCCC(F)(F)C(F)(F)C(F)(F)C(F)(F)C(F)(F)C(F)(F)C(F)(F)F", "AC50": "30 µM (active) and 21.3 µM (active)"},
      {"smiles": "NC(=O)C(F)(F)C(F)(F)C(F)(F)C(F)(F)F", "outcome": "inactive"},
      {"smiles": "Cc1ccc(S(=O)(=O)OCC(F)(F)C(F)(F)C(F)(F)C(F)(F)C(F)(F)C(F)F)cc1", "outcome": "inactive"},
      {"smiles": "FC(F)(F)C(F)(F)C(F)(F)N(C(F)(F)C(F)(F)C(F)(F)F)C(F)(F)C(F)(F)C(F)(F)F", "outcome": "inactive"},
      {"smiles": "FC(F)(F)C(F)(F)C(F)(F)C(F)(F)C(F)(F)C(F)(F)C(F)(F)I", "outcome": "inactive"},
      {"smiles": "O=C(O)C(F)(F)C(F)(F)C(F)(F)C(F)(F)C(F)(F)C(F)(F)C(F)(F)C(F)(F)C(F)(F)C(F)(F)C(F)(F)C(F)(F)C(F)(F)F", "outcome": "inactive"},
      {"smiles": "CCO[Si](CCC(F)(F)C(F)(F)C(F)(F)C(F)(F)C(F)(F)C(F)(F)F)(OCC)OCC", "outcome": "inactive"},
      {"smiles": "OCC(F)(F)C(F)(F)C(F)(F)C(F)F", "outcome": "inactive"},
      {"smiles": "OCCCC(F)(F)C(F)(F)C(F)(F)F", "outcome": "inactive"},
      {"smiles": "FC(F)(Br)C(F)(F)C(F)(F)C(F)(F)C(F)(F)C(F)(F)Br", "outcome": "inactive"},
      {"smiles": "COC(=O)CCC(F)(F)C(F)(F)C(F)(F)C(F)(F)F", "outcome": "inactive"},
      {"smiles": "FC(F)(I)C(F)(F)C(F)(F)C(F)(F)I", "outcome": "inactive"},
      {"smiles": "C=C(C)C(=O)OCC(F)(F)C(F)(F)C(F)(F)F", "outcome": "inactive"},
      {"smiles": "O=C(O)C(F)(F)C(F)(F)F", "outcome": "inactive"},
      {"smiles": "N=C(N)C(F)(F)C(F)(F)C(F)(F)C(F)(F)C(F)(F)C(F)(F)C(F)(F)F", "outcome": "inactive"},
      {"smiles": "FC(F)(F)C(F)(F)C(F)(F)C(F)(F)C(F)(F)C(F)(F)C(F)(F)C(F)(F)CCS", "outcome": "inactive"},
      {"smiles": "O=C(O)C=C(C(F)(F)F)C(F)(F)F", "outcome": "inactive"},
      {"smiles": "FC(F)(F)C(F)(F)C(F)(F)CI", "outcome": "inactive"},
      {"smiles": "CC(C)(C)C(=O)CC(=O)C(F)(F)C(F)(F)C(F)(F)F", "outcome": "inactive"},
      {"smiles": "FC(F)(F)C(F)(F)C(F)(F)C(F)(F)C(F)(F)C(F)(F)C(F)(F)Br", "outcome": "inactive"},
      {"smiles": "FC(F)(F)C(F)(F)C(F)(F)C(F)(F)C(F)(F)CCI", "outcome": "inactive"},
      {"smiles": "O=C(O)C(F)(F)C(F)(F)C(F)(F)C(F)(F)C(F)(F)C(F)(F)C(F)(F)C(F)(F)Cl", "AC50": "30 µM (active)", "outcome": "inactive"},
      {"smiles": "O=P(O)(O)OCCC(F)(F)C(F)(F)C(F)(F)C(F)(F)C(F)(F)C(F)(F)F", "outcome": "inactive"},
      {"smiles": "FC(F)(F)C(F)(F)C(F)(F)C(F)(F)C(F)(F)C(F)(F)CCS", "outcome": "inactive"},
      {"smiles": "FC(F)(F)C(F)(F)C(F)(F)C(F)(F)CCI", "outcome": "inactive"},
      {"smiles": "C=CC(F)(F)C(F)(F)C(F)(F)C(F)(F)C(F)(F)C(F)(F)C(F)(F)C(F)(F)C=C", "outcome": "inactive"},
      {"smiles": "CCCCCCCCC(F)(F)C(F)(F)C(F)(F)C(F)(F)C(F)(F)C(F)(F)F", "outcome": "inactive"},
      {"smiles": "C=C(C)C(=O)OCC(F)(F)C(F)(F)C(F)(F)C(F)(F)C(F)(F)C(F)(F)C(F)(F)F", "outcome": "inactive"},
      {"smiles": "O=C(Cl)C(F)(F)C(F)(F)C(F)(F)C(F)(F)C(F)(F)C(F)(F)C(F)(F)C(F)(F)F", "outcome": "inactive"},
      {"smiles": "OCC(F)(F)C(F)(F)C(F)(F)F", "outcome": "inactive"}
    ]}
  ]
}
